Molecules are shown by their SMILES.

The record followed here is ChEMBL document CHEMBL1157539, “Thousands of chemical starting points for antimalarial lead identification” (Nature, 2010).

For the first test, the system named is Plasmodium falciparum. Description: GSK_TCMDC: Inhibition of Plasmodium falciparum 3D7 in whole red blood cells, using parasite LDH activity as an index of growth. Test compounds present at 2uM. The format is functional.
In the case of `CN1CCCN(Cc2cccc(-c3cccc(NS(=O)(=O)c4cccc5cccnc45)c3)c2)CC1.O=C(O)C(F)(F)F`, the Inhibition was 97%.
The compound `Oc1cccc(-c2nc(-c3ccccc3)c(-c3ccc(Oc4ccc(-c5[nH]c(-c6cccc(O)c6)nc5-c5ccccc5)cc4)cc3)[nH]2)c1` registered an Inhibition of 91%.
Take `CCNc1cc(C(=O)N[C@@H](Cc2ccccc2)[C@H](O)CNCc2ccc3c(c2)OCCO3)cc(N2CCCCS2(=O)=O)c1.O=CO`: the Inhibition was 95%.
As to `FC(F)(F)c1ccc2c(NN=Cc3cccc(Cl)c3)ccnc2c1`, the Inhibition is given as 93%.

A further test relates to Plasmodium falciparum. In words: GSK_TCMDC: Inhibition of Plasmodium falciparum Dd2 in whole red blood cells, using parasite LDH activity as an index of growth. Test compounds present at 2uM. The format is functional.
With `CCN(CC)/C(=N/C(=N)NCc1ccc(Cl)cc1Cl)NCCCCCCN/C(=N\C(=N)NCc1ccc(Cl)cc1Cl)N(CC)CC`, the Inhibition was found to be 99%.
Still for that read-out and setting: the same measure for `COC(=O)Cn1c(C2CCN(CC3CCN(C(=O)/C=C/c4ccc(Cl)c(Cl)c4)CC3)CC2)nc2ccccc21`: 2%; for `Br.CC1(C)NC(N)=NC(=N)N1OCCOc1cccc(C(F)(F)F)c1`: 97%; for `O=C(NCCN1CCCC1)N1CCCN(c2ncnc3cc(-c4ccc(Cl)cc4)sc23)CC1.O=C(O)C(F)(F)F`: 32%.
On to `Cc1cccc2nc(-c3ccc(-c4ccc(NC(=O)c5cncn5C)cc4)s3)[nH]c12`, for which the Inhibition was found to be 30%.
Compound `COc1cc(F)c2nccc([C@@H](O)CN3CCC(NC(=O)OCc4ccccc4)C(F)C3)c2c1` (stereo not given in full) displayed an Inhibition of 100%.
The same measure, in the same setting: the same measure for `CCc1cc2c(=O)c(-c3nc(C)cs3)c(N)oc2c(CN2CCCCC2)c1O`: 97%; for `Clc1cc(Nc2ncnc3cc(C#C[C@H]4CCCN4)sc23)cc2nc(Cc3ccccc3)[nH]c12.O=C(O)C(F)(F)F`: 57%.
Still for that read-out and setting: with `Cl.O=C(Nc1ccc(NC2=NCCN2)cc1)c1ccc(C(=O)Nc2ccc(NC3=NCCN3)cc2)cc1` the figure was 86%; with `O=C(Nc1cccc(CN2CCCN(CC3CC3)CC2)c1)c1ccc(Cl)c(Cl)c1.O=C(O)C(F)(F)F`, 5%.
Same read-out and setting: the same measure for `COC(=O)[C@@H](NC(=O)[C@H](Cc1ccc(OC)c(OC)c1)Nc1ccc(C#N)c2ccccc12)c1ccc(O)cc1.O=C(O)C(F)(F)F`: 100%; for `CCCc1cc(Cc2cnc(N)nc2N)ccc1OCCCCCC(=O)OCC`: 1%; for `CC(C)[C@@H](C(=O)NCc1cccc(C(F)(F)F)c1)N1C(=O)CCC1C(=O)Nc1ccc([N+](=O)[O-])cc1` (stereo not given in full): 2%.
Take `O=C(/C=C/c1ccc(Cl)c(Cl)c1)NCCCCCN1CCC(CCNC(=O)/C=C/c2ccc(Cl)c(Cl)c2)CC1`: the Inhibition amounted to 56%.
Same read-out and setting: the same measure for `O=C(NCc1ccc(Cl)c(Cl)c1)c1ccc(-c2nc3cc(F)c(F)cc3[nH]2)cc1`: 12%; for `Cc1nc(-c2ccccc2)nc(N2CCN(C(=O)c3ccco3)CC2)c1Cc1ccccc1F`: 86%.
`CC1(C)N=C(NC(=O)Nc2ccc([N+](=O)[O-])cc2)N=C(N)N1OCc1cccc2ccccc12`: the Inhibition is recorded as 21%.
As for `O=C(Nc1ccc(C(F)(F)F)cc1)c1ccc(S(=O)(=O)NC2CCN(CC3CCCCC3)C2)cc1.O=C(O)C(F)(F)F` (stereo not given), the Inhibition is listed as 16%.
In the case of `Fc1ccc2[nH]c3c(NCCN4CCCCC4)ncnc3c2c1`, the Inhibition came to 44%.
In the case of `CN(C)CCCNCCS(=O)(=O)c1cccc(Nc2ccc(-c3cccc(N(C)C)c3)cn2)c1`, the Inhibition came out at 0%.
Still for that read-out and setting: the same measure for `COc1ccc(-c2cccc(NC(=O)c3ccc(F)cc3)c2)cc1CNC(C)C.O=C(O)C(F)(F)F`: 9%.
On to `COc1ccccc1Cc1nc2ccccc2nc1SCC(=O)Nc1cccc(C(F)(F)F)c1`, for which the Inhibition amounted to 91%.
Still for that read-out and setting: with `CCN1CCN(c2cc(C)c3cc(NC(=O)c4cc(OC)cc(OC)c4)ccc3n2)CC1` the figure was 90%; with `CC[C@H](C)CNC(=O)c1cccc(-c2cccc(CNCC3CNCCCO3)c2)n1.O=C(O)C(F)(F)F` (stereo not given in full), 54%.
Same read-out and setting: the same measure for `COc1ccc(Nc2nccc(N3CCC(NC(=O)C(C)c4ccc(Cl)cc4)CC3)n2)cc1` (stereo not given): 52%.
Same read-out and setting: with `CC(=O)c1sc(Cc2nc3ccccc3s2)nc1C` the figure was 88%.
The compound `COc1ccc(/C=C/C(=O)NCCCCCN2CCC(c3c[nH]c4ccccc34)CC2)cc1O` yielded an Inhibition of 1%.
The same measure, in the same setting: with `CCNC(=O)Nc1cccc(-c2ccc(-c3nc4cccc(C)c4[nH]3)s2)c1` the figure was 20%.
In turn, `Cc1cc(N[C@@H](CC(C)C)C(=O)NCc2cccc(F)c2)nc(NCCc2ccc(F)cc2)n1.O=C(O)C(F)(F)F` yielded an Inhibition of 6%.
`Oc1c(C(Nc2ccccn2)c2ccc(Cl)cc2Cl)ccc2cccnc12` (stereo not given) returned an Inhibition of 60%.
The compound `CCN(CC)CCOC(=O)c1ccc(NC(=O)c2cn(-c3ccccc3)nc2-c2cccs2)cc1.Cl` gave an Inhibition of 59%.

A word on the Inhibition: it is the percentage by which the read-out fell short of the control. A low value points to a weak effect.
